# ± gives the standard deviation. In all, about 6,600 sequences were measured (“pre-steady-state target cleavage rate”: median about 0.07, highest 2% from about 0.72 on). The full list was thinned out, with the highest values kept by preference.
# Tested on: MIWI (PIWIL1) piRISC loaded with Kctd7 piRNA (30 nt)
# Assay: pre-steady-state target cleavage rate (min^-1); MIWI and MILI are mouse PIWI proteins and EfPiwi is from a freshwater sponge; tags in brackets are library labels; higher = faster piRNA-guided slicing of the target
# Settings: guide: Kctd7 piRNA 5'p-UGUUAAUCUCUCAGAGAAGGUGACAGUGAU; auxiliary factor: 500 nM mouse GTSF1
# Protocol: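 Cleave-'n-Seq: a library of target RNAs (target site embedded in constant flanks, ACAGCATTCCGCGTTAGTGATATCCG... 5' flank; DNA-blocked outside the site) at 0.1 nM was incubated with 1 nM active mouse MILI or MIWI piRISC (synthetic 5'-monophosphorylated piRNA guide) with or without 500 nM mouse GTSF1 at 33 °C for 1 min to 16 h. Uncleaved targets were sequenced and normalised to non-target controls, and the pooled three trials were fitted to a burst-and-steady-state model to give the pre-steady-state cleavage rate (min^-1; k3 is constrained to at most 1e-4). Sequence is the target site only; target names encode pairing extent (gX:gY) and contiguous / 1-mismatch / 2-mismatch / bulge geometry. Fits with R² ≤ 0 are excluded.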
row,Sequence,pre-steady-state target cleavage rate
1,UAGUCUGGUCACCUUCUCUGAGAGAUUAACA,0.749 ± 0.046
2,UUCAGUGUCACCUUCUCUGAGAGAUUUUGA,0.161 ± 0.043
3,UUCAGUGUCAGCUUCUCUGAGAGAUUAACA,0.609 ± 0.032
4,UAGACUGUCACCUUUCUCUGAGAGAUUAACA,0.538 ± 0.039
5,UUCACAGUCACCUUCUGUGAGAGAUUAACA,0.363 ± 0.035
6,UAGACUGUGACCAUCUCUGAGAGAUUAACA,0.359 ± 0.025
7,UAGUGACUCACCUUCUCUGACUGAUUAACA,0.00516 ± 0.0026
8,UUGCACUGUCACCUUCUCUGAGAGAUUAACA,0.781 ± 0.045
9,UAGUCUGUCACCUUUUCUGAGAGAUUAACA,0.542 ± 0.029
10,UUUCACUGUCACCUUCUCUGAGAGAUUAACA,0.415 ± 0.04
11,AUCACUGUCACCUUCUCUGAGAGAUUAACU [g2:g30:cont:t1U],0.526 ± 0.057
12,UAGUGACAGACCUUCUCUGUGACAUUAACA,0.00672 ± 0.0033
13,UAGUGACUCACCUUCUCUGACACAUUAACA,0.00928 ± 0.0035
14,AUACUGUCACCUUCUCUGAGAGAUUAACA,0.756 ± 0.043
15,UACACUGUCAACCUUCUCUGAGAGAUUAACA,0.193 ± 0.016
16,AUCACUGUCACCUUCUCUGAGAGAAUUAACA,0.738 ± 0.13
17,AUCACUGUCACCUUCUCUGAGAGUAUUUGA,0.109 ± 0.034
18,UUCAGACUCACCUUCUCUGAGAGAUUAACA,0.472 ± 0.035
19,UAGACUGUCACCUUUCUGAGAGAUUAACA,0.5 ± 0.033
20,UAGACUGUCACCUACUCUGAGAGAUUAACA,0.666 ± 0.049
21,UACACUGUCACCUUGUCUGAGAGAUUUACA,0.989 ± 0.19
22,AUCACUGUCACCUUCUCCUGAGAGAUUAACA,0.645 ± 0.17
23,UACACUGUCACCAUCUCUGAGAGAUUAACA,0.532 ± 0.044
24,UACACUGUUCACCUUCUCUGAGAGAUUAACA,0.614 ± 0.025

row,Sequence,pre-steady-state target cleavage rate
1,UACAACUGUCACCUUCUCUGAGAGAUUAACA,0.744 ± 0.042
2,UAGUGACAGUGCAUUCUCUGAGAGAUUAACA,0.0141 ± 0.0028
3,UAGUCUGUCACCAUCUCUGAGAGAUUAUGA,0.021 ± 0.0082
4,UUCACUGUCACGUUCUCUGAGAGAUUAACA,0.681 ± 0.035
5,UUCACUGUCACCUUCUCUGUGAGAUUAUCA,0.106 ± 0.025
6,UACACUUGUCACCUUCUCUGAGAGAUUAACA,0.631 ± 0.088
7,UAGUGAGUCACCUUCACUGAGAGAUUUACA,0.203 ± 0.036
8,UACACUGUCACCUUCUGUGUGAGAUUAACA,0.0849 ± 0.012
9,UAGUGACAGACCUUCUCUGAGAGACUAACA,0.0225 ± 0.0061
10,UUCACUGUCACCUCCUCUGAGAGAUUAACA,0.639 ± 0.021
11,AAGACUGUCACCUUCUCUGAGAGAUUAACA,0.786 ± 0.036
12,UACACUGUCACCUUCUCCGAGAGAUUAACA,0.351 ± 0.051
13,AUCACUGUCUGCUUCUCUGAGAGAUUAACA,0.74 ± 0.042
14,UACACUGUCACCUUCUCUCUGAGAUUAACA,0.0197 ± 0.0062
15,AUCACUGUCACCUUGUCUGAGAGAUAAACA,0.552 ± 0.085
16,UACACUGUCACCUUGUCUGAGAGAUUAACA,0.355 ± 0.042
17,AUCUCUGUCACCUACUCUGAGAGAUUAACA,0.627 ± 0.042
18,UUCACUGUGACGUUCUCUGAGAGAUUAACA,0.59 ± 0.026
19,UUCACUGUCGCCUUCUCUGAGAGAUUAACA,0.665 ± 0.043
20,UAGUCUGUCACCUUCUCUGAGACAUUAUCA,0.0172 ± 0.0056
21,AUCACUCUCACCUUCUCUGAGAGAUUAACA,0.551 ± 0.029
22,UAGACUGUCACCUUCUCUGAGAGGAUUAACA,0.369 ± 0.036
23,AUCACUCGUCACCUUCUCUGAGAGAUUAACA,0.747 ± 0.043
24,UACACUGGUCACCUUCUCUGAGAGAUUAACA,0.676 ± 0.038

row,Sequence,pre-steady-state target cleavage rate
1,UAGUGUGUCACCUACUCUCAGAGAUUAACA,0.0454 ± 0.009
2,UAGACUGUCACCUUCUCUGAGAGAUAAUGA,0.00696 ± 0.0033
3,UAGACUGUCACCUUCUCUGAGAGAUUAACA [g2:g27:cont:t1A],0.805 ± 0.05
4,UUCACUGUCACCUUCUCCUGAGAGAUUAACA,0.795 ± 0.21
5,UUCACUGUCAGCUUCUCUGAGAGAUUAACA,0.723 ± 0.032
6,UAGUGAGUCUCCUUCUCUGAGAGAUUUACA,0.0124 ± 0.0051
7,UAGUGACAGUCCUUCUCUGAGAGAUUAAACA,0.0368 ± 0.0052
8,UAGUGACUCACGUUCUCUGAGAGUUUAACA,0.0255 ± 0.006
9,UAGUCUGACACCUUGUCUGAGAGAUUAACA,0.164 ± 0.022
10,UAGUGACUCACCUUCUCUGAGAGAUUAACC [g2:g23:cont:t1C],0.303 ± 0.032
11,UAGUGACACACCAUUCUCUGAGAGAUUAACA,0.245 ± 0.022
12,AUCACUGAGACCUUCUCUGAGAGAUAUUGA,0.0157 ± 0.0047
13,UAGUGACACACCUUCUCAGAGAGAUUAAGA,0.0233 ± 0.0077
14,AAGACUGUCACCUUCUCUGAGAGAUUAAGA,0.238 ± 0.037
15,UAGUGACUCUACCUUCUCUGAGAGAUUAACA,0.122 ± 0.014
16,AUCUGAGUCACCUUCUCUGAGAGAUUAACA,0.652 ± 0.053
17,UACACUGUCACCUUCUCUGUCAGAUUAACA,0.0245 ± 0.008
18,UUCACUGUCAACUUCUCUGAGAGAUUAACA,0.668 ± 0.028
19,UAGUCUGUCACCGUUCUCUGAGAGAUUAACA,0.651 ± 0.041
20,UACACUGUCACAUUCUCUGAGAGAUUAACA,0.676 ± 0.036
21,UACACUCUCACCUUCUCUGAGAGAUUAACA,0.444 ± 0.031
22,AACACUGUCACGUUCUCUGAGAGAUUAACA,0.71 ± 0.035

# From the supplement of paper PMC10338343
